Bioassay records from PubChem.
This is a sample that favours compounds with a hit; in the whole collection about 7.9% have one here.
LASV entry inh: qHTS for Inhibitors of binding or entry into cells for Lassa Virus | Potency, µM (titrated, usually from 37.9 µM), usual class: inhibitors | Lassa virus pseudotype entry inhibition, cell reporter | 1.2% of 300,000 active; calls by dose curve; tested in HEK293 cells; note: nearly all actives have a fitted effect of over 50% in size
HCMV inh: qHTS Assay for inhibitors of the human cytomegalovirus (HCMV). HFF cells, HCMV-luciferase reporter, 72 h; stronger effect = lower value. activity change, negative = inhibition, % at 57.5 µM. 4.5% of 410,000 active. AID 1259415, 2018; in the data active = activity change below about -60%; inconclusive = no clear call, values can overlap the other calls; inactive = above about -39%
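HFF cells seeded 16 h at 37C, treated with compounds, infected with luciferase-reporter HCMV at MOI 1 PFU/cell; luciferase read at 72 h post infection, normalized to buffer-only and Salinomycin controls.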
HCV inhibitor: qHTS Assay for Inhibitors of Hepatitis C Virus (HCV); Huh7.5.1 HCVcc-Cre infection, luciferase reporter, 44 h; Potency, µM (highest dose often 41.8 µM), most hits filed as inhibitors; 3.4% of 340,000 active; AID 651820, 2012; active = well fitted inhibition curve with a large enough effect; inconclusive = small, poorly fitted or top-dose-only effect, or another doubt; inactive = no such curve, though single readings can be large or run the other way
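Compounds are dispensed onto cells plated 4 h earlier at 1,000 per well, with HCVcc-Cre virus (about 0.5 moi) added next. Following 44 h of culture, luminescent signal is measured for 15 sec after 15 min with substrate at room temperature.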
Marburg entry inh: qHTS for inhibitors of binding or entry into cells for Marburg Virus; Marburg virus pseudotyped entry inhibition, cell reporter; Potency, µM (highest dose often 37.8 µM), actives largely listed as inhibitors; AID 540276, 2011; 1.8% of 300,000 active; calls by dose curve; tested in HEK293 cells
FMDV antiviral: High Throughput Screening for Foot and Mouth Disease Virus Antivirals; AID 1159524, 2015; 1.2% of 410,000 active; FMDV antiviral cell-based qHTS; Potency, µM (doses to about 57.9 µM), actives largely listed as inhibitors; calls by dose curve; tested in HEK293T cells; note: read-out not given here; nearly all actives have a fitted effect of over 45% in size
A number is an active result; . = inactive; ? = inconclusive; / = no result shown.

SMILES	LASV entry inh	HCMV inh	HCV inhibitor	Marburg entry inh	FMDV antiviral
COc1cc(C=C(c2nc3ccccc3s2)c2nc3ccccc3s2)cc(OC)c1O	.	.	10µM	.	.
Cl/C(=C\n1cncn1)c1ccc(Cl)cc1Cl	/	/	/	/	.
COC(=O)c1cc2sccc2n1CC(=O)Nc1ccc(C)cc1C	/	.	/	.	.
CN(C)c1ccc(/C=C(\Cl)c2nc3ccccc3s2)cc1	?	/	?	?	10µM
C/C(=N/NC(=O)c1cnccn1)c1ccncc1	.	.	.	.	.
Cc1cc(CNC(=O)COC(=O)Cn2[nH]c(=O)c3ccccc3c2=O)cc(C)c1O	.	-98	.	.	.
CCOc1ccccc1NC(=O)c1nnn(-c2ccc3c(c2)OCCO3)c1N	.	?	?	?	.
CNc1snc(C)c1C(=O)OCC(=O)c1ccc(OC)c(F)c1	/	-73.6	?	/	?
O=C(Cc1ccc2c(c1)OCCO2)N1CCN(S(=O)(=O)c2cccc(C(F)(F)F)c2)CC1	.	.	.	.	.
COCCNc1oc(/C=C/c2cccc(OC)c2)nc1S(=O)(=O)c1ccccc1	/	.	/	/	.
Cc1c(Cl)cccc1NC(=O)Cc1ccc([N+](=O)[O-])cc1	.	?	.	?	.
O=C(CN1CCN(S(=O)(=O)c2ccc(Cl)cc2)CC1)N1CCCC1	.	.	.	?	.
Cc1sc2nc(CN3CCOCC3)[nH]c(=O)c2c1-c1ccccc1	.	.	.	?	.
O=C(CSc1nnc(-c2ccco2)c(-c2ccco2)n1)c1ccccc1	.	.	2.82µM	.	.
Cc1ccc(CN2C(=O)CCC2(C)c2nnnn2-c2ccc3c(c2)OCCO3)cc1 (stereo not drawn)	/	.	/	/	.
COc1ccc(NC(=O)COc2ccc(-n3cnnn3)cc2)cc1OC	.	.	?	.	.
CCc1c(C)nc(N)nc1N1N=C1SCC(=O)OC	.	-61	.	.	.
CCOC(=O)C1C(=O)C=C(c2ccccc2)CC1c1ccccc1 (stereo not drawn)	?	.	.	?	.
O=c1cc(-c2ccccc2Br)[nH]c2ccccc12	/	-90	/	/	/
C=CCCN1C(=O)NC(c2ccccc2)C(C(=O)OC)=C1C (stereo not drawn)	/	/	/	.	/
Cc1cc(Nc2ccc3c(c2)OCCO3)c2cccc(C)c2n1	?	?	?	?	.
O=C(Nc1ccc2c(c1)N(C1CCCC1)C(=O)c1ccccc1S2)c1ccccc1	2.82µM	-63.5	/	/	.
COc1ccc(-c2nn(-c3ccccc3)cc2/C=N/O)cc1	/	.	.	/	14.1µM
CCN(CC)C(=O)[C@H]1CC(CC(=O)NCc2cccc(C(F)(F)F)c2)C(=O)N2CCc3c([nH]c4ccc(OC)cc34)[C@]12C (stereo partly drawn)	/	.	?	.	?
COCCCNC(=O)c1c(N)n(Cc2ccco2)c2nc3ccccc3nc12	/	.	.	/	?
SMILES	LASV entry inh	HCMV inh	HCV inhibitor	Marburg entry inh	FMDV antiviral
CC1(C)Cc2nc3oc4c(N(CCO)Cc5ccccc5)ncnc4c3cc2CO1	?	?	?	.	31.6µM
CCCn1cnc2c(SCc3ccccc3Cl)nc(N)nc21	11.2µM	?	.	7.08µM	.
CC(C)(C)c1ccccc1NC(=O)CSc1nc(-c2cccs2)cc(C(F)(F)F)n1	.	?	/	?	?
O=C(c1ccccc1)N1CCc2[nH]nc(-c3ccccc3)c2C1	/	.	.	/	.
CC1CC(C)CN(c2ncc3c(n2)CC(c2ccc(Cl)cc2)CC3=O)C1 (stereo not drawn)	.	.	.	.	.
NC(=O)c1c(NC(=O)C2c3ccccc3Oc3ccccc32)sc2c1CCCCC2	.	.	?	.	.
O=C(CN1CCCCC1)N1CCN(S(=O)(=O)c2ccccc2)C1	.	-102.9	.	.	.
COc1cc(OC)c(OC)cc1CN1CCOc2ccc(CN3C[C@@H](C)O[C@@H](C)C3)cc2C1	/	/	/	/	.
Cc1cccc(CSc2nc3ccccc3c(=O)n2C)c1	/	-75.9	22.4µM	/	?
COc1ccc(-c2nn(-c3ccccc3)cc2/C=N/NC(=O)c2cccc(S(=O)(=O)Nc3ccccc3Cl)c2)cc1	?	-101.4	?	?	.
COc1ccc2c(Sc3ccc(Cl)cc3)c(C(=O)N3CCCCC3)[nH]c2c1	.	-100.7	/	?	.
COc1ccc(OC)c(-n2c(CNC3CCN(Cc4ccccc4)CC3)nc3ccccc3c2=O)c1	.	-106.4	.	.	.
CSCCC(c1nnnn1Cc1ccccc1)N1CCC(n2c(=O)[nH]c3ccccc32)CC1 (stereo not drawn)	/	-90.0	/	/	.
CCCc1nc2cccnc2n1C1CCN(C(=O)CC2NC(=O)c3ccccc32)CC1 (stereo not drawn)	/	/	/	/	.
COc1cccc(C2(CC(=O)N3CCN(c4nonc4C)CC3)CC(=O)N(C3CCCC3)C2=O)c1 (stereo not drawn)	/	/	/	/	.
CCOC(=O)c1c(NC(=S)N2CCN(C)CC2)sc(C)c1-c1ccccc1	8.9µM	?	.	?	.
CCCn1c(SCC(=O)NC2CCCCC2)nnc1-c1cccnc1	.	-65	.	.	.
CC(=NNC(=S)N1CC2CCC(CC2)C1)c1cnccn1	0.282µM	-95.8	?	?	.
O=c1[nH]c2ccccc2n1C1CCN(C(c2nnnn2Cc2ccccc2)C2CC2)CC1 (stereo not drawn)	/	?	/	/	.
COc1ccc(-n2c(SCC(=O)N3CCCCC3)nc3ccccc3c2=O)cc1	.	.	.	?	.
